NPC1 promoter act: qHTS Assay for NPC1 Promoter Activators. actives 2.4% (n = 320,000). Potency, µM (top dose mostly 9.22 µM), actives largely listed as activators. AID 485313, 2010. Huh7 NPC1 promoter luciferase reporter, 24 h; further: nearly all actives have a fitted effect of over 60% in size
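Luminescence read-out of NPC1 promoter-driven luciferase in stably transfected Huh7 cells; compounds delivered in DMSO and left 24 h at 37C, 5% CO2, qHTS titration format.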
FLuc modulator: qHTS profiling assay for firefly luciferase inhibitor/activator using purifed enzyme and Km concentrations of substrates (counterscreen for miR-21 project). purified FLuc, Km substrates, luminescence inhibition. Potency, µM (series often up to 57.5 µM), usual class: inhibitors. actives 6.9% (n = 360,000); further: nearly all actives have a fitted effect of over 55% in size
Target sequence (P08659 whole entry, looked up): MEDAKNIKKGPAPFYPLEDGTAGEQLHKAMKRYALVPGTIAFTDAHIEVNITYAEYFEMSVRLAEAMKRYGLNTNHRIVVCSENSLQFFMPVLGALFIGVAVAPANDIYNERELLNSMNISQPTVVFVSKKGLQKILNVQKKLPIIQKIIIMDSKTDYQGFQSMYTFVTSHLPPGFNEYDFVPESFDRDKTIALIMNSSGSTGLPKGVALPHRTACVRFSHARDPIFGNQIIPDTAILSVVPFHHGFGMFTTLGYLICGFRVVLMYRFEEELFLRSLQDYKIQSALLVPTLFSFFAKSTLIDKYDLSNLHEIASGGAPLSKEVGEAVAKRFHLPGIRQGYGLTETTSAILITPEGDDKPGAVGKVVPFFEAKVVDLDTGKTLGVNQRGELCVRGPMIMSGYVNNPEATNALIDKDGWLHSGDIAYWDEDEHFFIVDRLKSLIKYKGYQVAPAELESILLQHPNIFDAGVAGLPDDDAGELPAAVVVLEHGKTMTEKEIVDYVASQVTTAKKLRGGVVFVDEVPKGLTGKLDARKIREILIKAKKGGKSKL
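Biochemical qHTS of compounds, final roughly 60 µM downward over six points, against 10 nM purified firefly luciferase using Km concentrations of substrates (10 uM D-luciferin, 10 uM ATP) in Tris acetate pH 7.5 buffer; luminescence output.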
SMN2 splice up: qHTS Assay for Enhancers of SMN2 Splice Variant Expression. HEK293 SMN2-luciferase splicing reporter, luminescence, 30-36 h. Potency, µM (doses to about 46.1 µM), most hits filed as activators. actives 2.8% (n = 210,000). AID 1458, 2008; further: nearly all actives have a fitted effect of over 55% in size
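qHTS luciferase splicing reporter: luminescence rises when SMN2 exon 7 is included in transfected HEK293 cells. Compound exposure lasted 30-36 h at 37C, with 4.5 mM final sodium butyrate as control, followed by a ONE-Glo read.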
ELG1 genotoxic: qHTS screen for small molecules that induce genotoxicity in human embryonic kidney (HEK293T) cells expressing luciferase-tagged ELG1; Potency, µM (series often up to 46 µM), hits mostly activators; actives 1.3% (n = 330,000); HEK293T ELG1-luciferase reporter, luminescence, 16 h; further: nearly all actives have a fitted effect of over 60% in size
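Cells (2,000/well) expressing the ELG1-luciferase fusion are dosed by pin tool and kept 16 hr at 37 °C, 5% CO2. Signal comes from ONE-Glo luciferase reagent after 30 min at room temperature.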
Rab9 prom act: qHTS Assay for Rab9 Promoter Activators; Huh7 Rab9 promoter-luciferase reporter, luminescence, 24 h; actives 2.8% (n = 320,000); AID 485297, 2010; Potency, µM (doses to about 9.22 µM), usual class: activators; further: nearly all actives have a fitted effect of over 60% in size
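Using Huh7 cells stably transfected with Rab9 promoter–luciferase, compounds were incubated 24 h at 37 °C, 5% CO2; luciferase luminescence was read 10 min after reagent addition.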
ELG1 repair inh: qHTS screen for small molecules that inhibit ELG1-dependent DNA repair in human embryonic kidney (HEK293T) cells expressing luciferase-tagged ELG1 | HEK293T ELG1-luciferase reporter, luminescence, 16 h; DNA damage induced by 5-fluorouridine | Potency, µM (titrated, usually from 46.1 µM), most hits filed as inhibitors | actives 2.3% (n = 330,000); further: nearly all actives have a fitted effect of over 55% in size
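HEK293T cells expressing luciferase-tagged ELG1 (2,000/well) received 5-Fluorouridine plus compound or DMSO for 16 hr at 37 °C. Luciferase was read by ONE-Glo luminescence after 30 min at room temperature.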
A number is an active result; n = inactive; u = inconclusive; x = not tested or not shown; [ ] = another dose, or the depositor's remark. Sampled rows, rich in hits. Any-hit rate of the full collection: about 9.2%. The call rests on the fitted dose curve; in most records, active means well fitted curve in the direction sought with a large enough effect; inconclusive means small, poorly fitted or top-dose-only effect, or another doubt; inactive means no such curve, though single readings can be large; an effect the other way counts as inactive or inconclusive.

SMILES	NPC1 promoter act	FLuc modulator	SMN2 splice up	ELG1 genotoxic	Rab9 prom act	ELG1 repair inh
Cc1cc(NC(=O)c2ccco2)ccc1NC(=O)Cc1cccs1	n	15.1µM	n	n	n	u
Fc1ccc(Cc2cn3cc(-c4ccccc4)nc3s2)cc1	x	0.11µM	2µM	x	x	x
Cc1ccc(-n2nc3c(=O)n(CC(=O)NC(C)CCc4ccccc4)nc(C)c3c2C)cc1 (centres undefined)	n	n	x	n	n	0.65µM
CCc1nc(NC(C)(C)C)c2cnn(-c3ccccc3)c2n1	u	19µM	x	u	u	u
Oc1c(Br)cc(Br)c(/C=N/n2c(-c3ccccc3)n[nH]c2=S)c1Br	n	n	x	n	n	n
Cc1ccc(OCC(=O)NCc2ccccn2)c(Br)c1	u	17µM	n	u	u	u
O=C(/C=C/c1cccs1)Nc1nncs1	u	17µM	x	n	u	u
C(=N\NCc1ccccc1)/c1ccc2nccnc2c1	3.5µM	12µM	x	u	2.5µM	u
Cc1nc(Nc2ccc(Cl)cc2)c(C#N)c(=O)[nH]1	n	n	x	n	n	n
COc1ccc(-c2cc(=O)[nH]c3ccccc23)cc1	n	n	x	n	n	n
O=C(CN1CCCCC1)NCC1(c2ccccc2)CCCC1	n	n	x	n	n	u
COc1cccc(C(=O)COC(=O)c2ccc(NC(C)=O)cc2)c1	n	n	n	n	n	n
Cc1ccc2nc(N3CCN(C(=O)c4ccc(F)cc4)CC3)c(C#N)cc2c1	n	n	x	n	n	u
Nc1ccccc1C(=O)N/N=C1\C2CN3CCN(C2)CC1(c1ccccc1)C3	n	u	n	n	n	u
COc1cc(/C=C2\CCC/C(=C\c3ccc(O)c(OC)c3)C2=O)ccc1O	n	19µM	x	n	n	u
COc1ccc(-c2ccc(SCC(=O)N3CC(=O)Nc4ccccc43)nn2)cc1	n	3µM	x	n	n	n
O=C(Nc1ccccc1C(=O)NCC1CCCO1)c1ccco1 (centres undefined)	n	n	n	n	n	n
O=C(OCc1nnc(-c2ccccc2)o1)c1ccccc1	n	15.1µM	n	n	n	n
COc1nc(C)nc2c1sc1nc3c(cc12)COC(C)(C)C3	2.51µM	13.5µM	14.1µM	8.2µM	2µM	u
O=C(COC(=O)c1cc(Br)ccc1O)NC12CC3CC(CC(C3)C1)C2	x	x	x	n	x	n
N#CCSc1nc2cc(C(=O)N3CCCC3)ccc2c(=O)n1Cc1ccccc1	n	n	n	n	n	u
COc1ccc(CCN2C(=O)c3ccccc3NC2c2cc(Cl)c(O)c(OC)c2)cc1 (centres undefined)	n	n	x	n	n	7.3µM
Cc1nc(-c2nc(-c3c(C(=O)NN)noc3C)cs2)cs1	n	17µM	u	n	u	u
COc1ccc(NC(=O)C2CCC(CNS(=O)(=O)c3ccc(Br)s3)CC2)c(OC)c1 (centres undefined)	x	n	n	x	x	x
CC1CCC(NC(=O)c2ccc(NC(=O)c3ccc(=O)[nH]c3)cc2)CC1 (centres undefined)	n	n	u	n	n	u
SMILES	NPC1 promoter act	FLuc modulator	SMN2 splice up	ELG1 genotoxic	Rab9 prom act	ELG1 repair inh
N/C(=N\OC(=O)c1cccc(Br)c1)c1ccccc1	n	0.849µM	u	u	n	u
O=C1CC(c2ccc(O)c(O)c2)Oc2cc(O)cc(O)c21 (centres undefined)	n	n	n	n	n	n
COc1ccc(C(=O)Cn2c(Cl)nc3c2c(=O)n(C)c(=O)n3C)cc1	n	n	x	n	n	16µM
CCn1c(SCC(=O)Nc2nc(-c3ccc(C)cc3)cs2)nnc1-c1ccccc1O	n	u	n	n	n	16.4µM
c1ccc2c(C3=NNC(=NC4CCCCC4)SC3)c[nH]c2c1	n	u	20µM	n	n	u
Cc1csc2ncc(C(=O)NCCc3ccccc3)c(=O)n12	u	u	u	21µM	u	u
COC(=O)/C=C/c1oc2ccccc2c1C	n	u	n	n	n	n
COC(=O)c1c(-n2c(C)cc(C=O)c2C)sc2c1CCCC2	n	12µM	n	n	n	n
CCn1ccc(C(=O)Oc2ccc(C(C)C)cc2)n1	n	2.7µM	n	u	n	n
COc1cc(C(=O)N/N=C/c2cn(Cc3ccccc3)c3ccccc23)ccc1O	n	17µM	x	n	n	n
CCc1n[n+](CC(=O)c2ccccc2)c(N)s1	0.32µM	2.4µM	4µM	u	0.5µM	u
COc1ccccc1C(=O)N1CCN(c2nc3cc(C)c(C)cc3cc2C#N)CC1	n	n	n	n	n	23µM
CCOC(=O)c1sc(NC(=O)Nc2ccc(F)cc2)nc1C	1.6µM	1.5µM	1.3µM	u	1.3µM	u
CC(C)Oc1ccccc1C1Nc2ccccc2C(=O)N1c1ccc2c(c1)OCCO2 (centres undefined)	0.79µM	13µM	7.9µM	u	1.1µM	u
Cc1cc(Cl)nc(-c2ccccc2)n1	n	n	x	n	n	n
COc1ccc(CNC(=O)c2cc(-c3ccc(OC)cc3)on2)cc1	x	n	n	x	x	x
COc1ccc(C(=O)Nc2nc3ccccc3[nH]2)cc1	0.112µM	0.19µM	x	u	u	u
CCN1CCC(N(Cc2cccc(OC)c2)C(=O)Nc2cccc(C)c2C)CC1	x	n	x	x	x	x
O[C@@H]1COC(Nc2ccc(N=Nc3ccccc3)cc2)C[C@@H]1O (some centres undefined)	u	0.338µM	x	u	3.16µM	u
CCN(c1ccccc1)S(=O)(=O)c1csc(C(N)=O)c1	n	n	x	n	n	n
CCC(=O)Nc1cc(C(=O)OCC(=O)c2ccccc2Cl)ccc1C	u	8.49µM	x	u	3.55µM	u
Cc1ccc2c(C)c(C(=O)N(Cc3ccc(N(C)C)cc3)C3CCS(=O)(=O)C3)oc2c1 (centres undefined)	n	n	x	n	n	16µM
c1ccc2c(c1)CCC[C@H]2Nc1nc2ccccc2[nH]1	n	x	x	x	n	x
Cc1sc(NC(=O)/C=C/c2ccco2)c(C(=O)O)c1C	u	5.4µM	x	u	u	u
COc1cc(C(C#N)N2N=C(c3ccccc3)CC2c2ccccc2)ccc1O (centres undefined)	n	u	n	u	n	u
CC(=O)Nc1ccc(NC(=O)Nc2ccc3c(c2)N(C)C(=O)CS3)cc1	n	n	x	n	n	u
Cc1c(NC(=O)c2ccccc2)cc(C(C)C)c(O)c1S(=O)(=O)c1ccc(Cl)cc1	x	n	x	x	x	x
COc1ccc(-c2cc(=O)c3c(OC)c(OC)c(OC)c(OC)c3o2)cc1OC	n	n	n	n	n	u

From PubChem
